Source: PubChem (National Center for Advancing Translational Sciences (NCATS))
Shown are actives, neighbours in structure and some others; about 11% of the full set was active somewhere.
AMA1 RON2 block – AMA1-RON2 (P. falciparum) interaction inhibition; AlphaScreen AMA1-biotinylated RON2 peptide binding; Potency, µM (series often up to 58.2 µM), inactives show at the top dose activity change, negative = inhibition, actives largely listed as inhibitors; 0.2% of 360,000 active;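 note: 0% = vehicle wells and -100% = peptide control; nearly all actives have a fitted effect of over 45% in size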
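AMA1 (3D7) with his tag at 25 nM final met compounds first, then biotinylated RON2 peptide at 25 nM; detection used donor plus acceptor beads, 10 µg/mL apiece, read by AlphaScreen after 30 min at room temperature.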
Pf growth 96h – inhibits malaria parasite growth, 96 h; Potency, µM (highest dose often 28.7 µM), for inactives: at the top dose activity change, negative = inhibition, hits mostly inhibitors; 6.9% of 320,000 active; P. falciparum luciferase reporter growth, 96 h; AID 504834
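Two parasite generations (96 h, 37 C, 5% CO2) of compound exposure in infected erythrocytes (0.05% parasitemia, 2% hematocrit). Luciferase-reporter P. falciparum; decreased luminescence indicates inhibited growth, aimed at apicoplast-acting delayed death.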
HCV inh – HCV inhibition; Huh7.5.1 HCVcc-Cre infection, luciferase reporter, 44 h; Potency, µM (doses to about 41.8 µM), without a hit: at the top dose activity change, negative = inhibition, most hits filed as inhibitors; 3.4% of 340,000 active; AID 651820
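Reporter virus HCVcc-Cre (~0.5 moi) infects cells exposed to compound; seeding density 1,000 cells/well with 4 h settling beforehand. Luminescence, 15 sec read, taken 44 h post-infection following a 15 min RT substrate incubation.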
Pf growth 48h – inhibits P. falciparum growth in the first generation, 48 h. P. falciparum luciferase growth in erythrocytes, 48 h. Potency, µM (doses to about 28.7 µM), for inactives: at the top dose activity change, negative = inhibition, hits mostly inhibitors. 5.9% of 310,000 active
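Cell-based growth assay: transgenic P. falciparum expressing firefly luciferase, cultured in red cells within RPMI 1640 containing 0.5% w/v Albumax, 24 mM bicarbonate and gentamycin. A drop in luciferase activity indicates inhibition.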
Starred values were filed as active, the others as inactive; [ ] = dose if it differs, or a comment. Calls come from the whole dose curve; as a rule, active = well fitted curve in the direction sought with a large enough effect; inconclusive = small, poorly fitted or top-dose-only effect, or another doubt; inactive = no such curve, though single readings can be large; an effect the other way counts as inactive or inconclusive. Unless noted, % is set by controls: 0 for no effect and ±100 for the full control effect; potency is the fitted concentration of half-maximal effect.

For COc1ccccc1-c1nn(-c2ccccc2)cc1C(=O)NCC(c1ccco1)N1CCCC1 (stereo not drawn) the results were AMA1 RON2 block 13%, Pf growth 96h 15µM*, HCV inh 3% and Pf growth 48h inconclusive.
For CCOC(=O)c1cnn(CCOC(=O)Cc2cccs2)c1NC(=O)Cc1cccs1 the results were AMA1 RON2 block -2%, Pf growth 96h 9.3µM*, HCV inh -1% and Pf growth 48h 69%.
Screening Cc1nn(-c2ccc(NC(=O)c3ccncc3)cc2)c(C)c1Cl returned AMA1 RON2 block -11%, Pf growth 96h -40%, HCV inh 3.2µM* and Pf growth 48h -9%.
For Cc1ccc(S(=O)(=O)N2CCOCC2)cc1NC(=O)COc1ccc(C(=O)c2ccccc2)cc1 the results were AMA1 RON2 block -4%, Pf growth 96h inconclusive, HCV inh 10µM* and Pf growth 48h inconclusive.
`Cc1c(NC(=O)c2ccc(C(=O)Nc3c(C)n(C)n(-c4ccccc4)c3=O)cc2)c(=O)n(-c2ccccc2)n1C` gave AMA1 RON2 block 0%, Pf growth 96h -3%, HCV inh 2% and Pf growth 48h 33%.
For CCCOc1ccc(CNC(=O)C2CCN(c3nnc(N4CCCC4=O)s3)CC2)cc1 the results were AMA1 RON2 block 8%, Pf growth 96h -15%, HCV inh 17% and Pf growth 48h 23%.
O=C(c1ccc2nccnc2c1)N1CCN(c2ccccc2)CC1 was read as AMA1 RON2 block -15%, Pf growth 96h -4%, HCV inh 15% and Pf growth 48h 18%.
For N#Cc1ccc(CN2CCN(C(=O)c3ccc(S(=O)(=O)N4CCCCCC4)cc3)CC2)cc1 the results were AMA1 RON2 block -1%, Pf growth 96h inconclusive, HCV inh 7.9µM* and Pf growth 48h 13µM*.
C=CCn1c(CSc2nc3ccccc3s2)nnc1SCC(=O)NCc1cccnc1 was read as AMA1 RON2 block 1%, Pf growth 96h 28%, HCV inh 14% and Pf growth 48h inconclusive.
Screening Cn1cnnc1SCC(=O)NC1CCCC1 returned AMA1 RON2 block -5%, Pf growth 96h inconclusive, HCV inh 22% and Pf growth 48h -26%.
Screening COc1cccc(NC(=O)CN(C)C(=O)Cc2cccc3ccccc23)c1 returned AMA1 RON2 block -4%, Pf growth 96h -20%, HCV inh -7% and Pf growth 48h inconclusive.
N=c1n(CC(=O)c2ccc(Br)cc2)c2ccccc2n1Cc1ccccc1 was read as AMA1 RON2 block 17%, Pf growth 96h inconclusive, HCV inh inconclusive and Pf growth 48h inconclusive.
CCCc1nc2oc3c(NCCN4CCOCC4)ncnc3c2c2c1CCCC2 was read as AMA1 RON2 block 5%, Pf growth 96h -25%, HCV inh inconclusive and Pf growth 48h -10%.
Screening COc1ccc(-c2sc3cc(OC)c(OC)cc3c2-c2ccc(O)cc2)cc1 returned AMA1 RON2 block inconclusive and HCV inh 28µM*.
`CC(C)c1ccc(NC(=S)NNC(=O)c2cccnc2)cc1` gave AMA1 RON2 block 104%, Pf growth 96h 41%, HCV inh -3% and Pf growth 48h 30%.
Screening O=C(N/N=C1/CC2CCC1C2)c1cc2ccccc2cc1O (stereo not drawn) returned AMA1 RON2 block 117%, Pf growth 96h 9.3µM*, HCV inh 12% and Pf growth 48h inconclusive.
`CCN(CC)c1ccc(CN(C(=O)c2cccs2)C2CCS(=O)(=O)C2)cc1` (stereo not drawn) gave AMA1 RON2 block -7%, Pf growth 96h inconclusive, HCV inh 18% and Pf growth 48h inconclusive.
O=C(O)c1ccc2c(c1)SC1=NS(=O)(=O)CCN12 was read as AMA1 RON2 block -9%, Pf growth 96h -2%, HCV inh 5% and Pf growth 48h 20%.
`CC(=O)[C@]1(O)Cc2c(O)c3c(c(O)c2[C@@H](O[C@H]2C[C@H](N)[C@H](O)[C@H](C)O2)C1)C(=O)c1ccccc1C3=O` gave AMA1 RON2 block -2%, Pf growth 96h 2.7µM*, HCV inh 11µM* and Pf growth 48h 3.8µM*.
For CC(C)(C)c1ccc(C(=O)NCCOc2ccccc2)cc1 the results were AMA1 RON2 block -4%, Pf growth 96h 9.3µM*, HCV inh -2% and Pf growth 48h 131%.
For CCOC(=O)CN(C(=O)CSc1nnc2c(n1)[nH]c1ccc(OC)cc12)c1ccc(F)cc1 the results were AMA1 RON2 block 3%, Pf growth 96h 7%, HCV inh -7% and Pf growth 48h 9.3µM*.
COC(=O)Cc1ccc(NC(=S)Nc2ccccn2)cc1 was read as AMA1 RON2 block 29%, Pf growth 96h -9%[5.75 µM], HCV inh -23% and Pf growth 48h 7%.
Screening COc1ccc(S(=O)(=O)Cc2ccc(C(=O)N3CCC(C(N)=O)CC3)o2)cc1 returned AMA1 RON2 block 9%, Pf growth 96h -18% and HCV inh 14%.
Screening CC1C(=O)N2CCCc3cc(NC(=O)COc4ccc(Cl)cc4)cc1c32 (stereo not drawn) returned AMA1 RON2 block 3%, Pf growth 96h 15µM*, HCV inh inconclusive and Pf growth 48h inconclusive.
O=S(=O)(c1ccc(Nc2ccc(-c3ccc4c(c3)OCCO4)nn2)cc1)N1CCCC1 was read as AMA1 RON2 block -1%, Pf growth 96h inconclusive and HCV inh inconclusive.
Screening CCc1ccc(NC(=O)C2(c3ccccc3)CC2(Cl)Cl)cc1 (stereo not drawn) returned AMA1 RON2 block 8%, Pf growth 96h 3.3µM*, HCV inh inconclusive and Pf growth 48h inconclusive.
CCN(CC)c1ncnc2scc(C3COc4ccccc4O3)c12 (stereo not drawn) was read as AMA1 RON2 block -22%, Pf growth 96h -19%, HCV inh 11µM* and Pf growth 48h 8.3µM*.
`CCCCCCn1c(Br)nc2c1c(=O)n(C)c(=O)n2C` gave AMA1 RON2 block 0%, Pf growth 96h inconclusive, HCV inh -15% and Pf growth 48h -26%.
For COc1ccc(OC)c(NC2c3ncccc3C(=O)N2Cc2ccco2)c1 (stereo not drawn) the results were AMA1 RON2 block -4%, Pf growth 96h -9%, HCV inh 1% and Pf growth 48h -8%.
Screening Cc1ccc(C(=O)N2CCC3(CC2)Oc2ccc(F)cc2C(=O)C32CC(c3cccnc3)=NO2)s1 (stereo not drawn) returned AMA1 RON2 block -13%, Pf growth 96h 13µM*, HCV inh 10% and Pf growth 48h 9.3µM*.
Cc1cc2oc(=O)cc(-c3cc4ccccc4o3)c2cc1O was read as AMA1 RON2 block -28%, Pf growth 96h 2.6µM*, HCV inh inconclusive and Pf growth 48h 7.4µM*.
Screening CCCC(=O)NC(c1ccccc1Cl)c1c(O)ccc2ccccc12 (stereo not drawn) returned AMA1 RON2 block 7%, Pf growth 96h 22%, HCV inh -22% and Pf growth 48h 10µM*.
O=C(/C=C/c1cccc([N+](=O)[O-])c1)NCCSc1ccccc1 was read as AMA1 RON2 block -3%, Pf growth 96h 10µM*, HCV inh -14% and Pf growth 48h inconclusive.
`COCCNCC(=O)N1CCCCCC1` gave AMA1 RON2 block 8%, Pf growth 96h 12µM*, HCV inh 29% and Pf growth 48h -2%.
`C=CCn1c(C)cc(C(=O)Cn2c(C(C)O)nc3ccccc32)c1C` (stereo not drawn) gave AMA1 RON2 block -4%, Pf growth 96h 13%, HCV inh -4% and Pf growth 48h inconclusive.
